# Test results taken from PubChem BioAssay AID2546 (National Center for Advancing Translational Sciences (NCATS), 2010).
# Out of some 310,000 compounds screened, about 11,000 (3.5%) were called active. Roughly 8% stayed inconclusive and do not appear here. This is one part of a sample in which actives are shown more often than they occur. Unmarked numbers belong to inactive results. Calls follow the shape of the dose curve; as a rule, active = well fitted inhibition curve with a large enough effect; inconclusive = small, poorly fitted or top-dose-only effect, or effect the other way; inactive = flat fitted curve, though single readings scatter.
# Experiment: VP16 counterscreen qHTS for inhibitors of ROR gamma transcriptional activity;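 also: Gal4-VP16 expression switched on by copper sulfate through the metallothionein promoter; nearly all actives have a fitted effect of over 50% in size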
# Conditions: Drosophila S2 Gal4-VP16 UAS-luciferase, luminescence, 20 h; series mostly up to 53.6 µM; activity, negative = inhibition: at the top concentration
# Source text: NIH Molecular Libraries Probe Production Network [MLPCN]
# NIH Chemical Genomics Center [NCGC]
# Assay Provider: Dan Littman, New York University
# The retinoic acid-related orphan receptor (ROR) gamma is a transcription factor that has a central role in the differentiation of Th17 cells, a subset of T helper cells that secrete the inflammatory cytokines IL-17, IL-17F, and IL-22. Th17 cells have been implicated in graft versus host disease, autoimmune disease and asthma. ROR gamma is induced in naive T helper cells in the presence of TGF-beta combined with IL-6, IL-21, or IL-23, and thereafter directs the expression of the Th17 lineage cytokines. To identify nonspecific inhibitors, a Drosophila Schneider cell line was stably transfected with two vectors: a gene expressing a fusion of the Gal4 DNA binding domain and VP16 transactivation domain under the control of the metallothionine promoter and a Photinus luciferase reporter regulated by the Gal4 binding site enhancer, UAS. […] Small molecule inhibitors that inhibit components common to the RORgt and VP16 assays, such as the Gal4 DNA binding domain or the UAS luciferase reporter, will be active in both assays and thus scored as nonspecific.
# For screening, 600 cells in 4 uL/well were dispensed into white solid 1536-well plates (Grenier) using a solenoid-based dispenser. Following transfer of 23 nL compound or DMSO vehicle by a pin tool, the plates were incubated 1 hr at ambient temperature, and 1 uL/well copper sulfate (700 uM final concentration) was added. The plates were centrifuged 15 s at 1000 RPM and incubated 20 hr at ambient temperature. After addition of 1.5 uL Photinus luciferase detection reagent, the plates were incubated 10 min at ambient temperature and then read by a ViewLux (Perkin Elmer) to detect luminescence.
# % is scaled to controls: 0 for no effect and ±100 for the full control effect; potency is read from the fitted curve at half-maximal effect.
Compound,Potency,"activity, negative = inhibition"
CC[C@H]1CN2CCc3cc(OC)c(OC)cc3[C@@H]2C[C@@H]1C[C@H]1NCCc2cc(OC)c(OC)cc21,1.26 µM (active),–
CN1CCN(C(=O)O[C@@H]2c3nccnc3C(=O)N2c2ccc(Cl)cn2)CC1,–,-7.9%
CCCCC/C=C\C/C=C\C/C=C\C/C=C\CCCCCC(=O)NCCO,inactive,–
COC(=O)c1ccc2[se]c(CC3CCCCC3)c(I)c2c1,–,1.9%
C/C(=C\C=C/[C@@H](C)C(=O)O)[C@H]1CN[C@H](C(=O)O)[C@@H]1CC(=O)O,–,-2.02%
O=P1(Oc2ccccc2)CC(O)C(O)C(COCc2ccccc2)O1 (centres undefined),–,-5.85%
c1csc(CN2CCCC3(CCNCC3)C2)n1,–,5.75%
CC1=CC(=O)C2=C(C)C[C@H](O)[C@H]3[C@H](C)C(=O)O[C@@H]3C12 (some centres undefined),–,-4.17%
c1ccc(CCCCN2CCC(c3ccccc3)CC2)cc1,–,16%
CN(C)C[C@H]1CCCC[C@]1(O)c1cccc(O)c1,–,-7.52%
CC[N+](C)(CC)CCC[n+]1c(-c2ccccc2)c2cc(N)ccc2c2ccc(N)cc21,2.51 µM (active),–
C[C@@H]1C[C@@H]2O[C@H]2/C=C\C=C\C(=O)Cc2c(Cl)c(O)cc(O)c2C(=O)O1,12.6 µM (active),–
Fc1ccc(C(OCCN2CCN(C/C=C\c3ccccc3)CC2)c2ccc(F)cc2)cc1,15.8 µM (active),–
c1ccc(N2CC[C@@]3(CCCNC3)C2)nc1,–,-11.8%
CN[C@@H]1C[C@H]2O[C@@](C)([C@@H]1OC)n1c3ccccc3c3c4c(c5c6ccccc6n2c5c31)C(=O)NC4,–,-1.08% [at 10 µM]
CCCCC/C=C\C/C=C\C/C=C\C=C\[C@H](CCCC(=O)O)OO,–,-1.54%
CN1C2CC3CC1C(O3)C2O (centres undefined),–,7.32%
N#Cc1cc(Br)c(O)c(Br)c1,–,-13.2%
CCCCC(=O)N/N=C/c1c(O)n(CC)c(=S)n(CC)c1=O,3.16 µM (active),–
CCCCn1c(=O)c(C(=O)Nc2ccccc2Cl)c(O)c2ccccc21,–,26.2%
COC([CH2][Hg])CNC(=O)c1ccccc1OCC(=O)O (centres undefined),–,3.54%

Compound,Potency,"activity, negative = inhibition"
COC1CC(OC2CC[C@@]3(C=O)C4CC[C@]5(C)C(C6=CC(=O)OC6)CC[C@@]5(O)C4CC[C@]3(O)C2)OC(C)C1O (some centres undefined),–,16.8%
Cc1ccc(NC(=O)CN(C)CC(=O)Nc2cccc(F)c2)cc1[N+](=O)[O-],4.47 µM (active),–
Cc1cccc(N2C(=O)NC(=O)/C(=C\c3cnn(-c4ccccc4)c3)C2=O)c1,12.6 µM (active),–
N#CC(C#N)=Cc1cc(O)c(O)c([N+](=O)[O-])c1,22.4 µM (active),–
CC(C)(c1ccc(OC[C@@H]2CO2)cc1)c1ccc(OC[C@H]2CO2)cc1,–,1.63%
CC(C)(Cc1c[nH]c2ccc(Cl)cc12)NCCOc1ccccc1OCC1CC1,15.8 µM (active),–
c1ccc(CN2CC[C@@]3(CCCNC3)C2)cc1,–,-2.59%
CCCCC#N,–,10.3%
Nc1ccc(-c2ccc(N)c(N)c2)cc1N,–,15.7%
N#Cc1c(Cl)c(Cl)c(Cl)c(C#N)c1Cl,1.78 µM (active),–
N#CCCCl,inactive,–
CCCCC(=O)N/N=C/c1c(O)n(-c2ccccc2)c(=O)[nH]c1=O,–,1.03%
C[C@]12O[C@H](C[C@@]1(O)C(=O)O)n1c3ccccc3c3c4c(c5c6ccccc6n2c5c31)CNC4=O,–,-2.92%
BrC1C(Br)C(Br)C(Br)C(Br)C1Br (centres undefined),7.94 µM (active),–
O=C1CCc2cccc3c2N1CC3,–,-7.75%
ClC(Cl)=C(Cl)C(Cl)=C(Cl)Cl,–,2.07%
CCCCCCCCc1[se]c2ccccc2c1Br,–,-0.332%
CCN(CC)c1nc(C)cc(OP(=S)(OC)OC)n1,–,-2.31%
O=C1NC(=O)N(c2ccccc2)C(=O)/C1=C/c1ccc([N+](=O)[O-])s1,–,6.23%
C=CCSSCC=C,–,-13.7%
CN1CCN(c2cc(N3CCNCC3)ccc2[N+](=O)[O-])CC1,–,-5.63%

Compound,Potency,"activity, negative = inhibition"
C[C@@]12CC[C@H]3[C@@H](CC[C@]4(O)C[C@H](O)CC[C@@]34C=O)[C@]1(O)CC[C@@H]2C1=CC(=O)OC1,–,4.3% [at 17 µM]
CC[C@@H]1CN2CC[C@@H]1C[C@H]2[C@H](O)c1ccnc2ccc(OC)cc12,–,9.73%
CC(C)(C)C(O)(CCc1ccc(Cl)cc1)Cn1cncn1 (centres undefined),–,-6.68%
Clc1ccccc1,–,-4.14%
CC(C)(c1ccccc1)c1ccc(O)cc1,–,7.15%
ClCCBr,–,-6.24%
Cc1nc2ccccn2c1P(=S)(N1CCCCC1)N1CCCCC1,11.2 µM (active),–
CNC(C)[C@@H](O)c1ccccc1 (some centres undefined),–,9.08%
CCN1C[C@]2(C)CC[C@H](O)[C@@]34[C@@H]5CC6[C@@H](OC)C[C@@](O)([C@@H]5[C@@H]6O)[C@H](C[C@@H]23)[C@H]14,–,2.08% [at 17 µM]
COc1cc(-n2c(=S)[nH]c3ccc(C)cc3c2=O)c(Cl)cc1Cl,5.62 µM (active),–
c1ccc2sc(SNC3CCCCC3)nc2c1,–,2.39%
O=C(N/N=C/c1ccc([N+](=O)[O-])o1)c1cc([N+](=O)[O-])cc([N+](=O)[O-])c1O,–,-5.16%
CCCCCn1c(=O)c(C(=O)NCc2ccccn2)c(O)c2ccccc21,17.8 µM (active),–
CC(Cl)Cl,–,4.63%
CC(=O)c1c(O)c(C)c(O)c(Cc2c(O)c3c(c(C(=O)/C=C\c4ccccc4)c2O)OC(C)(C)C=C3)c1O,–,-0.988%
Cc1cccc([C@H](C)c2cnc[nH]2)c1C,–,3.21%
COC(=O)N1C(c2ccccc2)C1c1ccccc1 (centres undefined),–,9.71%
O=C(Nc1cccc(F)c1)N1CC[C@@]2(CCCN(C(=O)Oc3ccccc3)C2)C1,–,-13.3%
NC[C@H](O)c1ccc(O)cc1,–,4.06% [at 17 µM]
C[C@@H]1C[C@H]2CC[C@H](O2)[C@H](C)C(=O)O[C@@H](C)C[C@@H]2CC[C@@H](O2)[C@@H](C)C(=O)O[C@H](C)C[C@H]2CC[C@H](O2)[C@H](C)C(=O)O[C@@H](C)C[C@@H]2CC[C@@H](O2)[C@@H](C)C(=O)O1,1 µM (active),–
C[C@H]1CC[C@@]2(NC1)O[C@@H]1C[C@H]3[C@@H]4CC=C5C[C@@H](O)CC[C@]5(C)[C@@H]4CC[C@]3(C)[C@@H]1[C@@H]2C,–,-5.63% [at 17 µM]

Compound,Potency,"activity, negative = inhibition"
CC(=O)[O][Sn]([c]1ccccc1)([c]1ccccc1)[c]1ccccc1,3.55 µM (active),–
COc1cc2c(cc1OC)[C@@H]1C(=O)c3ccc(O)c(CC=C(C)C)c3OC1CO2 (some centres undefined),–,-2.2%
C=CC#N,–,10.3%
Clc1ccc([C@@H]2C[C@H]3CC[C@@H]2N3)cn1,–,5.01%
N[C@H](Cc1o[nH]c(=O)c1Cl)C(=O)O,–,-10.8%
C[C@H]1C/C=C/[C@@H]2[C@@H]3O[C@]3(C)[C@@H](C)[C@H]3[C@H](Cc4ccccc4)NC(=O)[C@]32OC(=O)O/C=C/[C@](C)(O)C1=O,–,2.16%
CCN1C[C@@]2(COC)CC[C@H](OC)[C@]34[C@@H]1[C@]1(OCO[C@@]15C[C@@H](OC)C1C[C@H]3[C@H]5[C@@H]1OC)[C@H](O)[C@@H]24,–,2.2% [at 17 µM]
COc1cccc(N2C(=O)NC(=O)/C(=C\c3ccc([N+](=O)[O-])s3)C2=O)c1,–,-11.7%
CN1CCCC(=C(c2cccs2)c2cccs2)C1,–,-0.628%
COc1ccccc1-c1[se]c2ccccc2c1I,–,-3.29%
CCC(C)C(=O)O[C@@H]1C[C@@]2(C)C(c3ccoc3)OC(=O)CC23OC2(C)O[C@@]14[C@@]1(C)C(CC(=O)OC)C5(C)CC1(O)C(O)(C5OC(=O)C1(C)OC1C)C(OC(C)=O)[C@@]34O2 (some centres undefined),–,-14.6%
N[C@H](C(=O)O)c1cc(=O)[nH]o1,–,-10.3%
C1CC[C@H]([C@@]23C[C@H](C[C@H]4CCCN[C@H]42)[C@@H]2CCCCN2C3)NC1,–,-7.87%
CCCCC(=O)N/N=C/c1c(O)n(CCC2=CCCCC2)c(=O)[nH]c1=O,–,1.97%
COC1=C[C@]23CCCN2CCc2cc4c(cc2[C@@H]3[C@@H]1O)OCO4,–,-7.05%
CC(C)(O)c1[se]c2ccccc2c1I,–,-17.8%
COc1cccc(-c2nc3ccc(N4CCN(C)CC4)cc3[nH]2)c1,2 µM (active),–
COc1ccc(C2Oc3c(I)c(OC)cc(OC)c3CC2O)cc1OC (centres undefined),–,7.75%
CCCCCCCCCCCCCC(=O)O[C@@H]1[C@@H](C)[C@@]2(O)[C@@H](C=C(CO)C[C@]3(O)C(=O)C(C)=C[C@@H]23)[C@@H]2C(C)(C)[C@]12OC(C)=O,–,-3.2%
CCCCCn1c(=O)c(C(=O)Nc2c(C)n(C)n(-c3ccccc3)c2=O)c(O)c2ccccc21,–,-11.3%
O=c1oc2ccccc2c(O)c1C(c1ccccc1O)c1c(O)c2ccccc2oc1=O,–,-0.571%
